The nature of test [1]: TOX21_p53_BLA_p2_viability: Viability Assessment in the Tox21 HCT-116 p53 Agonism Beta-lactamase Assay, Phase 2 (AID 2283591).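 Further: compound exposure lasted 16 h at 37 °C; actives lower the ATP signal meaning cytotoxicity.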 The procedure, abridged:
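HCT116 p53-bla cells, 4000/well, dosed after 5 h plating (217-fold dilution of DMSO stocks) and incubated 16 h at 37C. Viability taken as cellular ATP by CellTiter-Glo luminescence after 30 min RT; signal loss marks cytotoxicity.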

A short description of test [2]: TOX21_p53_BLA_p3_viability: Viability Assessment in the Tox21 HCT-116 p53 Agonism Beta-lactamase Assay, Phase 3 (AID 2283593).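 Further: cells exposed to compound for 16 h before reading.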 The procedure, abridged: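 HCT116 cells, 4000/well, dosed 5 h after plating by pin transfer (217-fold dilution from DMSO stock) and incubated 16 h at 37C, 5% CO2. Viability read as ATP luminescence with CellTiter-Glo after 30 min at room temperature.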

A short description of test [3]: TOX21_p53_BLA_p4_viability: Viability Assessment in the Tox21 HCT-116 p53 Agonism Beta-lactamase Assay, Phase 4 (AID 2283597).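 Further: hits lower the luminescence signal meaning cytotoxicity.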 The procedure, abridged: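 Cytotoxicity was inferred from loss of CellTiter-Glo luminescence. HCT116 cells had been dosed with compounds after 5 h plating, incubated 16 h at 37C and 5% CO2, and exposed to the CCF4-AM substrate for 2 h.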
The target of test [4] is Cellular tumor antigen p53 (Homo sapiens) (UniProt P04637). Kind of test: TOX21_p53_BLA_p4_ratio: Tox21 HCT-116 p53 Agonism Beta-lactamase Assay, Ratio, Phase 4 (AID 2283601). Summed up: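 HCT-116 p53 beta-lactamase reporter cells (4000/well) preincubated 5 h, then compound (217-fold dilution of DMSO stock) for 16 h at 37C. CCF4-AM substrate added 2 h at room temperature; 460/530 nm emission ratio fitted upward versus DMSO.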

For test [5] the target is unchanged. Kind of test: TOX21_p53_BLA_p5_ratio: Tox21 HCT-116 p53 Agonism Beta-lactamase Assay, Ratio, Phase 5 (AID 2283599). The procedure, abridged: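 HCT-116 p53-bla cells (4000/well) plated 5 h, dosed with compound (217-fold DMSO dilution) for 16 h at 37 C; CCF4-AM substrate 2 h at room temperature. Activity is the 460/530 nm emission ratio (405 nm excitation), fitted in gain-of-signal direction versus DMSO.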

A short description of test [6]: TOX21_p53_BLA_p5_viability: Viability Assessment in the Tox21 HCT-116 p53 Agonism Beta-lactamase Assay, Phase 5 (AID 2283600). The procedure, abridged: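 Luciferase-coupled ATP quantitation of cells treated for 16 h (37C, 5% CO2) with test chemicals delivered in DMSO via a 217-fold dilution; 4000 cells/well; reagent incubated 30 min at room temperature before luminescence reading.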

In test [7] the target is PGR (gene 5241) (UniProt P06401). Kind of test: TOX21_PR_BLA_Followup_Antagonist_ratio: Tox21 HEK293 Progesterone Receptor (PR) Antagonism Beta-lactamase Follow-Up Assay, Ratio (AID 2283934).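 Further: PR-UAS-bla HEK293T cells stimulated with 1 nM R5020 agonist for 16 hr.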 The procedure, abridged:
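Cells are plated, rested 6 hr, then dosed with test compound in DMSO and challenged with 1 nM promegestone. After 16 hr incubation, substrate loading for 2 h at room temperature precedes fluorescence reading; viability is measured in the same wells.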

The nature of test [8]: TOX21_PR_BLA_Followup_Antagonist_viability: Viability Assessment in the Tox21 HEK293 Progesterone Receptor (PR) Antagonism Beta-lactamase Follow-Up Assay (AID 2283936).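 Further: cells exposed to compound with R5020 agonist for 16 h; hits lower the luminescence signal meaning cytotoxicity.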 The procedure, abridged: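 PR-UAS-bla HEK293T cells in medium with 2% charcoal-stripped FBS were treated with compounds plus R5020 for 16 hr at 37C. After the beta-lactamase read, CellTiter-Glo was added to the same wells and luminescence read after 30 min at room temperature.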

Test [9] concerns the target PGR (gene 5241) (UniProt P06401). In words: TOX21_PR_LUC_Followup_Antagonist: Tox21 HEK293 Progesterone Receptor (PR) Antagonism Luciferase Follow-Up Assay (AID 2283938).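 Further: curve fitted upward as signal gain over DMSO baseline despite antagonist label.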 Summed up: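 HEK293-PR-A-luc cells were precultured 5 days in medium with 10% charcoal-stripped FBS, seeded 3,000/well, then exposed to compounds in DMSO for 16 h at 37C. Luciferase was read by ONE-Glo luminescence after 30 min at room temperature.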

Test [10] is described as follows: TOX21_PR_LUC_Followup_Antagonist_viability: Viability Assessment in the Tox21 HEK293 Progesterone Receptor (PR) Antagonism Luciferase Follow-Up Assay (AID 2283940). Summed up:
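HEK293-PR-A-luc, 3,000 cells/well; 5 h at 37C/0% CO2; compound pin transfer; 16 h incubation; CellTiter-Glo ATP luminescence, signal loss = cytotoxicity.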

A short description of test [11]: TOX21_PR_LUC_Followup_Agonist_viability: Viability Assessment in the Tox21 HEK293 Progesterone Receptor (PR) Agonism Luciferase Follow-Up Assay (AID 2283941).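 Further: loss of signal means cytotoxicity so actives lower viability.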 Summed up:
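Multiplexed viability endpoint of the PR agonist luciferase follow-up: HEK293-PR-A-luc cells treated 16 h at 37C, with viability scored as decrease in CellTiter-Glo ATP signal.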

Test [12] can be described thus: CCTE_Deisenroth_DEVTOX-GLR_legacy_CellCount: (Legacy) Viability Assessment in CCTE's DevTox GLR-Endo Assay, Deisenroth Lab (AID 2284331; active means hit-call score of the fitted dose curve at least 0.9, where 1 is the maximum; inactive means score below 0.9). To be noted: actives raise or lower the signal. The procedure, abridged: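 Viability is taken from imaged nuclei counts in fixed RUES2-GLR cultures after 48 h of differentiation under two 24 h-spaced chemical exposures, 10 concentrations from 1 nM to 200 uM, gain or loss versus DMSO baseline.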

The subject of test [13] is SRY-box transcription factor 17 (SOX17) Protein Expression, Deisenroth Lab, SOX17 (gene 64321). In words: CCTE_Deisenroth_DEVTOX-GLR_legacy_Sox17: (Legacy) CCTE's DevTox GLR-Endo Assay Evaluation of SRY-box transcription factor 17 (SOX17) Protein Expression, Deisenroth Lab (AID 2284341; active means hit-call score of the fitted dose curve at least 0.9, where 1 is the maximum; inactive means score below 0.9). As to conditions: actives raise or lower the signal. The procedure, abridged:
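Endoderm-differentiation readout in RUES2-GLR human pluripotent cells at 48 h, concentrations spanning 1 nM - 200 uM. Sox17-positive cells divided by total cell count; gain or loss relative to DMSO solvent control, n=4 experimental replicates.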

For test [14], the system named is SRY-box transcription factor 2 (SOX2) Protein Expression, Deisenroth Lab, SOX2 (gene 6657). In words: CCTE_Deisenroth_DEVTOX-GLR_legacy_Sox2: (Legacy) CCTE's DevTox GLR-Endo Assay Evaluation of SRY-box transcription factor 2 (SOX2) Protein Expression, Deisenroth Lab (AID 2284346; active means hit-call score of the fitted dose curve at least 0.9, where 1 is the maximum; inactive means score below 0.9). Summed up: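 Read-out: fraction of Sox2+ cells by high-content fluorescence imaging of fixed RUES2-GLR cells after 48 h differentiation with two 24 h-spaced exposures. Positivity cutoff 5x BMAD above endoderm control median; 0.2% DMSO median subtracted.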

The test system of test [15] is SRY-box transcription factor 17 (SOX17) Protein Expression, Deisenroth Lab, SOX17 (gene 64321). In words: CCTE_Deisenroth_DEVTOX-GLR_Endo_SOX17: CCTE's DevTox GLR-Endo Assay Evaluation of SRY-box transcription factor 17 (SOX17) Protein Expression, Deisenroth Lab (AID 2284413; active means hit-call score of the fitted dose curve at least 0.9, where 1 is the maximum; inactive means score below 0.9). Summed up: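 Human RUES2-GLR cells carrying an inducible fluorescent reporter are differentiated in defined media for 48 h and dosed twice, 24 h apart. After fixation and nuclear staining, imaging yields SOX17+ cell percentage relative to 0.2% DMSO-treated differentiated cells.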

Test [16] relates to Brachyury (BRA) Protein Expression, TBXT (gene 6862). Kind of test: CCTE_Deisenroth_DEVTOX-GLR_Endo_BRA: CCTE's DevTox GLR-Endo Assay Evaluation of Brachyury (BRA) Protein Expression, Deisenroth Lab (AID 2284417; active means hit-call score of the fitted dose curve at least 0.9, where 1 is the maximum; inactive means score below 0.9). The procedure, abridged:
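Read-out: BRA+ cell count divided by total cell count by high-content imaging (5 fields per well), expressed relative to 0.2% DMSO solvent control. RUES2-GLR cells dosed twice over a 48 h differentiation; concentrations 1 nM - 200 uM.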

Test [17] is described as follows: CCTE_Deisenroth_DEVTOX-GLR_Endo_CellCount: Viability Assessment in CCTE's DevTox GLR-Endo Assay, Deisenroth Lab (AID 2284420; active means hit-call score of the fitted dose curve at least 0.9, where 1 is the maximum; inactive means score below 0.9). The procedure, abridged:
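RUES2-GLR human pluripotent cells seeded 24 h, then differentiated 48 h with two chemical exposures at 24 h intervals (10-point, 1 nM - 200 uM). Fixed, nuclear-stained, imaged; nuclei counts give % change in cell count versus 0.2% DMSO.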

Test [18] is described as follows: CCTE_Deisenroth_DEVTOX-GLR_Pluri_CellCount: Viability Assessment in CCTE's DevTox GLR-Pluri Assay Evaluation of Total Cell Counts, Deisenroth Lab (AID 2284430; active means hit-call score of the fitted dose curve at least 0.9, where 1 is the maximum; inactive means score below 0.9). Summed up: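 Cytotoxicity readout: fluorescent nuclei counts by high-content imaging, expressed as percent change relative to 0.2% DMSO. Human RUES2-GLR pluripotent line differentiated 48 h, dosed twice at 24-h intervals across 1 nM - 200 uM (10 points).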

Test [19] is described as follows: TOX21_PR_BLA_Followup_Agonist_viability: Viability Assessment in the Tox21 HEK293 Progesterone Receptor (PR) Agonism Beta-lactamase Follow-Up Assay (AID 2283935).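 Further: signal loss means lower viability so actives are cytotoxic.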 Summed up:
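Cells were plated in medium with 2% charcoal-stripped FBS and rested 6 hr. Compounds in DMSO were then added for 16 hr at 37C, followed by the FRET substrate step and CellTiter-Glo luminescence after 30 min.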

Each structure is given as a SMILES string. Results filed as inconclusive are left out. The source made the active and inactive calls. How the source made its calls, unless noted: active means hit-call score of the fitted dose curve at least 0.9, where 1 is the maximum; inconclusive means response in the unintended direction; inactive means score below 0.9.

Cellular tumor antigen p53 (Homo sapiens), sequence (P04637 whole entry, looked up): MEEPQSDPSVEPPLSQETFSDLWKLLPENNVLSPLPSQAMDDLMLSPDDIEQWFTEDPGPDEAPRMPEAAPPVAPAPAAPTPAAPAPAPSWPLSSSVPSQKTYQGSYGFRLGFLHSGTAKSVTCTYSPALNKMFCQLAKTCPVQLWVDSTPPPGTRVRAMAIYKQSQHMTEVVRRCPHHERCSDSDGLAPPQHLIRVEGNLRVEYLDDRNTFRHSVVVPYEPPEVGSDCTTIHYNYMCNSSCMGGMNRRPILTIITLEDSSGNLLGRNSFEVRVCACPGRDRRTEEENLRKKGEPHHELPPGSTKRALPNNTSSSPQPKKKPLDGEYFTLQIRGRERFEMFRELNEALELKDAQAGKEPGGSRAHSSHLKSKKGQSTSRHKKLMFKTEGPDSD
PGR (gene 5241), sequence (P06401 whole entry, looked up): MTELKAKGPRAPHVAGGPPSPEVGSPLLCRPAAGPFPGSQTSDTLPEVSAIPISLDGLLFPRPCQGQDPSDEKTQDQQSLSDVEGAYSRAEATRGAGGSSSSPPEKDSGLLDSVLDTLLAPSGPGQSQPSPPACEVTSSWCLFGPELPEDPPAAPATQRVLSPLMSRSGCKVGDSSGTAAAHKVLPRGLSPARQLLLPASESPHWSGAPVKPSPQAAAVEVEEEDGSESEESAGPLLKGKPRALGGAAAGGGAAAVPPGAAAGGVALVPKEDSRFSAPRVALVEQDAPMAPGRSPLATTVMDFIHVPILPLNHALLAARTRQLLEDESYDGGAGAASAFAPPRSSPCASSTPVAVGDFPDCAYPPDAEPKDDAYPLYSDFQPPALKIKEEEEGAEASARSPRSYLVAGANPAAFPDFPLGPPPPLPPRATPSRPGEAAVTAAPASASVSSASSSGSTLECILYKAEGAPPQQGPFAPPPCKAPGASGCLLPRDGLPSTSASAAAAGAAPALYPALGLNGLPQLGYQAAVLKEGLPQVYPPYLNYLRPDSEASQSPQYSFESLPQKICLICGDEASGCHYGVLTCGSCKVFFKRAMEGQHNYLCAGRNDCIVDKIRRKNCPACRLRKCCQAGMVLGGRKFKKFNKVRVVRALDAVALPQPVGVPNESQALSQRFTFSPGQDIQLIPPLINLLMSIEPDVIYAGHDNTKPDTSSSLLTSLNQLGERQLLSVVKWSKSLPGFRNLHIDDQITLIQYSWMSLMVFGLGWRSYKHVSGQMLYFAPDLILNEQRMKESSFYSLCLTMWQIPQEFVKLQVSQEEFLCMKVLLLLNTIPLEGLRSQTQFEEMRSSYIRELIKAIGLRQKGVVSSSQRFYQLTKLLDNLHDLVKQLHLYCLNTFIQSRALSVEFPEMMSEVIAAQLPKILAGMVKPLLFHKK

With `CC1(C)S[C@@H]2[C@H](NC(=O)C(c3ccccc3)S(=O)(=O)O)C(=O)N2[C@H]1C(=O)O` (some centres undefined), the call in [1], in [2], in test [3] and in [4] was inactive.
For `NCc1ccccc1Sc1ccccc1CO`, the compound was classed as inactive in test [1], in [2], in test [3] and in test [4].
`CCCCCCCCCCCCCCCCCCOCCO`: the call in test [1], in test [2], in [5] and in [6] was inactive.
Turning to `O=C1O[C@H]2[C@H](O)[C@@H]1OC(O)[C@H]2O` (some centres undefined), the outcome in [1], in test [2], in test [3], in [6] and in [4] was inactive.
Take `C=C(C)C(=O)OCCCCCCCCCCOC(=O)C(=C)C`: the call in test [1], in [2] and in test [5] was inactive.
Turning to `C[C@@H]1C[C@H]2[C@@H]3C[C@H](F)C4=CC(=O)C(Cl)=C[C@]4(C)[C@@]3(F)[C@@H](O)C[C@]2(C)[C@@]1(O)C(=O)CO`, the call (in [1]; in test [2]; in [5]; in [6]; with PGR (gene 5241) [7]; in [8]) was inactive. The compound was called inactive (with PGR (gene 5241) [9]; in [10]; in [11]).
In the case of `CCN(CCCCOC(=O)c1ccc(OC)c(OC)c1)C(C)Cc1ccc(OC)cc1` (centres undefined), the compound was classed as inactive in test [1], in [2], in [3] and in test [4].
For orientation: AC50 means the concentration giving half of the maximal activity seen. On to `CCCCCN=C(N)N/N=C/c1c[nH]c2ccc(OC)cc12`, for which the result in [1], in test [2], in test [3], in test [4] and in [14] was inactive. The AC50 was 5.09 µM (active) in test [12]; 5.47 µM (active) in [13]; 5.27 µM (active) in [15]; 143 µM (active) in test [16]; 5.15 µM (active) in test [17]; 7.83 µM (active) in [18].
In the case of `CCOC(=O)C1=C[C@@H](OC(CC)CC)[C@H](NC(C)=O)[C@@H](N)C1`, the compound was classed as inactive in test [1], in test [2], in [5] and in [4].
As for `O=C(O)C(=O)Cc1ccccc1`, the compound was classed as inactive in test [1], in test [2], in [5] and in test [4].
As to `CCN(CC)CCOCCOC(=O)C1(c2ccccc2)CCCC1`, the outcome in test [1], in test [2], in [3], in [6] and in test [4] was inactive.
In the case of `C[C@H]1C[C@H]2[C@@H]3CCC4=CC(=O)C=C[C@]4(C)[C@@]3(Cl)[C@@H](O)C[C@]2(C)[C@@]1(O)C(=O)CO`, the result (in test [1]; in test [2]; in test [3]; in [6]; in test [4]; with PGR (gene 5241) [7]) was inactive. Besides, the call (in test [19]; with PGR (gene 5241) [9]; in test [10]; in test [11]) was inactive.
Regarding `CCOC(=O)OCC/C(SC(=O)OCC)=C(\C)N(C=O)Cc1cnc(C)nc1N`, the compound was classed as inactive in test [1], in [2], in test [3] and in test [6].
On to `CC1(C)[C@H]2CC[C@](C)(C2)[C@H]1O`, for which the compound was called inactive in [1], in test [2], in [3] and in [4].
Consider `O=C1OCCO1`, for which the call in [1], in test [2], in test [5] and in [6] was inactive.

The record behind these values is PubChem BioAssay (EPA / NIEHS).
